According to PubChem BioAssay (EPA / NIEHS):
Results filed as inconclusive are left out. Active and inactive are the calls of the source. The calls were made as follows, unless noted: active = hit-call score of the fitted dose curve at least 0.9, where 1 is the maximum; inactive = score below 0.9.

How the values were obtained:
[1] = ACEA_ER_80hr: ACEA Biosciences xCELLigence Real-Time Cell Analysis on Estrogen Receptor Agonism for Proliferation (AID 2282667; active = hit-call score of the fitted dose curve at least 0.9, where 1 is the maximum); settings: T47D proliferation, impedance (xCELLigence), 80 h
Summary of the method: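 Real-time impedance growth kinetics of human T-47D breast cells read 80 h after dosing, gain-of-signal fitted relative to DMSO. Compounds: 1:4 serial series, top final concentration 100 uM, n = 2.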

[2] = APR_HepG2_CellCycleArrest_24hr: Apredica 24-hour HepG2 Assay for Cell Cycle Arrest (AID 2282905); settings: imaging, actives raise or lower the signal;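 also: cell cycle arrest scored as ratio of 2N to 4N nuclear DNA content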
Summary of the method: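 Cell cycle arrest is scored from nuclear DNA content measured by high-content imaging of Hoechst 33342-stained HepG2 cells following 24-hour treatment at ten concentrations up to 200 uM, with DMSO as baseline.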

[3] = APR_HepG2_NuclearSize_24hr: Apredica 24-hour HepG2 Assay for Nuclear Size (AID 2282907); settings: high-content imaging, actives raise or lower the signal
Summary of the method: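 Compounds in DMSO (final 0.5%) were added to human HepG2 hepatoma cells at ten concentrations up to 200 uM for 24 hr. Fixed nuclei were stained with Hoechst 33342, and nuclear diameter was quantified from automated images.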

[4] = APR_HepG2_CellLoss_24hr: Apredica 24-hour HepG2 Assay for Cell Loss (AID 2282908); settings: high-content imaging;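 as to AC50: fit in both directions so a hit may be cell loss or gain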
Summary of the method: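 Cell number is quantified by fluorescence imaging of Hoechst 33342-stained nuclei following dosing at 0.39–200 uM in 0.5% DMSO. Curves are fitted in both directions from the DMSO baseline.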

[5] = APR_HepG2_MitoticArrest_24hr: Apredica 24-hour HepG2 Assay for Mitotic Arrest (AID 2282910); settings: high-content imaging, actives raise or lower the signal
Summary of the method: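 HepG2 cells, 24 h exposure at 0.39-200 uM (10 concentrations, duplicate, 0.5% DMSO). Fixed, stained for phospho-histone H3 with Hoechst; imaged by high-content microscopy, bidirectional fit versus DMSO.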

[6] = APR_HepG2_MitoMembPot_24hr: Apredica 24-hour HepG2 Assay for Mitochondrial Membrane Potential (AID 2282911); settings: imaging, actives raise or lower the signal
Summary of the method: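 Mitochondrial membrane potential imaged via MitoTracker Red CMXRos (250 nM, 30 min pre-fixation) in fixed HepG2 cells with Hoechst nuclear identification. Ten concentrations 0.39–200 uM, 24 h treatment, 0.5% DMSO; CCCP as positive control.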

[7] = APR_HepG2_MitoMass_24hr: Apredica 24-hour HepG2 Assay for Mitochondrial Mass (AID 2282912); settings: high-content imaging, actives raise or lower the signal
Summary of the method: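 The liver line HepG2 was dosed in duplicate across a 0.39–200 uM series, with final DMSO held at 0.5% v/v, and harvested at 24 hr. High-content imaging measured mitochondrial dye staining.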

[8] = APR_HepG2_CellCycleArrest_72hr: Apredica 72-hour HepG2 Assay for Cell Cycle Arrest (AID 2282914); settings: high-content imaging, actives raise or lower the signal
Summary of the method: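 Read-out: nuclear DNA content from Hoechst 33342 high-content imaging (20x, six fields/well) after 3.7% formaldehyde fixation, fitted bidirectionally against DMSO. Treatment was 72 h in HepG2, ten concentrations 0.39–200 uM, duplicate, 0.5% DMSO.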

[9] = APR_HepG2_CellLoss_72hr: Apredica 72-hour HepG2 Assay for Cell Loss (AID 2282915); settings: high-content imaging
Summary of the method: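 HepG2 cells exposed 72 h to compound at 0.39–200 uM (10 concentrations, duplicate) in 0.5% DMSO. Fixed with 3.7% formaldehyde and Hoechst 33342-stained. Imaged at 20x; nuclear count gives cell number, fitted bidirectionally versus DMSO.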

[10] = APR_HepG2_P-H2AX_72hr: Apredica 72-hour HepG2 Assay for H2AX Phosphorylation (AID 2282916); settings: imaging, actives raise or lower the signal;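 also: phospho-histone H2A.x immunostain intensity per cell marking DNA damage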
Summary of the method: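 Following 72 hr treatment with 0.39–200 uM compound, HepG2 cells were formaldehyde-fixed, permeabilized and stained for phospho-H2A.x; signal was measured by high-content imaging and fitted bidirectionally against DMSO controls.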

[11] = APR_HepG2_MitoticArrest_72hr: Apredica 72-hour HepG2 Assay for Mitotic Arrest (AID 2282918); settings: high-content imaging, actives raise or lower the signal
Summary of the method: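 High-content imaging of fixed human HepG2 cells after 72 h compound exposure (0.39–200 uM, duplicates, 0.5% DMSO); mitotic arrest scored from phospho-histone H3 and nuclear Hoechst staining relative to DMSO.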

[12] = APR_HepG2_P-H2AX_24hr: Apredica 24-hour HepG2 Assay for H2AX Phosphorylation (AID 2282920); settings: high-content imaging, actives raise or lower the signal
Summary of the method: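 High-content imaging of phospho-histone H2A.x immunofluorescence, nuclei counterstained with Hoechst 33342, in fixed HepG2 cells. Compounds ran 0.39–200 uM in duplicate for 24 h, final DMSO 0.5%. Signal change fitted both directions against DMSO.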

[13] = APR_HepG2_StressKinase_72hr: Apredica 72-hour HepG2 Assay for Stress Kinase (AID 2282921); settings: HepG2 stress kinase (phospho-c-Jun) imaging, actives raise or lower the signal
Summary of the method: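 Fluorescence intensity of Cy3-tagged anti-phospho-c-Jun antibody, quantified per cell from Hoechst-defined nuclei across six images per well, served as the read-out following 72 h exposure (0.39–200 uM, 0.5% v/v DMSO).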

[14] = APR_HepG2_StressKinase_24hr: Apredica 24-hour HepG2 Assay for Stress Kinase (AID 2282922); settings: HepG2 stress kinase (phospho-c-Jun) imaging, actives raise or lower the signal
Summary of the method: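 HepG2 cells exposed 24 h to 0.39–200 uM compound in duplicate (0.5% v/v DMSO final). Cells fixed in 3.7% formaldehyde, permeabilized and immunostained for phospho-c-Jun; read by high-content fluorescence imaging, fitted bidirectionally against DMSO.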

[15] = APR_HepG2_MitoMass_72hr: Apredica 72-hour HepG2 Assay for Mitochondrial Mass (AID 2282924); settings: high-content imaging, actives raise or lower the signal;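 also: MitoTracker Red CMXRos stain intensity per cell imaged as mitochondrial mass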
Summary of the method: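 HepG2 cells dosed 72 hr at 0.39–200 uM (0.5% DMSO), in duplicate. MitoTracker Red CMXRos 250 nM loaded 30 min before formaldehyde fixation; high-content fluorescence imaging, bidirectional fit versus DMSO.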

[16] = APR_HepG2_p53Act_24hr: Apredica 24-hour HepG2 Assay for p53 Activation (AID 2282913); settings: high-content imaging, actives raise or lower the signal;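 also: p53 protein immunofluorescence averaged per cell in HepG2 with Hoechst nuclei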
Summary of the method: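 Fluorescence imaging of formaldehyde-fixed HepG2 cells labelled for p53 and with Hoechst, 24 h after dosing (0.39–200 uM, duplicate wells, 0.5% v/v DMSO). Signal fitted in both directions relative to DMSO.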

[17] = APR_HepG2_p53Act_72hr: Apredica 72-hour HepG2 Assay for p53 Activation (AID 2282923); settings: high-content imaging, actives raise or lower the signal;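 also: average cellular p53 protein immunofluorescence intensity in HepG2 cells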
Summary of the method: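 HepG2 monolayers receive test compounds in duplicate at ten concentrations (0.39 through 200 uM) for 72 hr. They are then formaldehyde-fixed, antibody-labelled for p53, Hoechst-stained and imaged, with activity fitted bidirectionally versus DMSO.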

Measured: AC50

NC(=O)N1c2ccccc2C=Cc2ccccc21
active: [1] 69.5 µM
not listed: [16] | [17]
inactive: all other assays above

CCCCCCCCCCCCCCO
active: [2] 162 µM | [4] 98.1 µM | [5] 99.3 µM | [7] 106 µM | [16] 95.8 µM | [8] 100 µM | [9] 106 µM | [10] 98.6 µM | [11] 90.9 µM | [12] 101 µM | [17] 104 µM
inactive: [1] | [3] | [6] | [13] | [14] | [15]

CNC(C)=O
not listed: [16] | [17]
inactive: all other assays above

OCC(CO)(CO)CO
not listed: [16] | [17]
inactive: all other assays above
